Reference: paper PMC5540273 (PLoS ONE, 2017)

Key:
Details in all cases: concentration: 1 μM, replicates: in singlicate; n = 1
[1] = test system: HPK1
[2] = test system: HUNK
[3] = test system: ICK
[4] = test system: IGF1R
[5] = test system: T1, IKK-alpha
T1 construct: gene CHUK

[6] = test system: T2, IKK-beta
T2 construct: gene IKBKB

[7] = test system: T3, IKK-epsilon
T3 construct: gene IKBKE

[8] = test system: INSRR
[9] = test system: INSR
[10] = test system: IRAK1
[11] = test system: IRAK3
[12] = test system: IRAK4
[13] = test system: ITK
[14] = test system: JAK1(JH1domain-catalytic)
[15] = test system: JAK1(JH2domain-pseudokinase)
[16] = test system: JAK2(JH1domain-catalytic)
[17] = test system: JAK3(JH1domain-catalytic)
[18] = test system: T4, JNK1
T4 construct: gene MAPK8

[19] = test system: T5, JNK2
T5 construct: gene MAPK9

[20] = test system: T6, JNK3
T6 construct: gene MAPK10
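Also: KINOMEscan kinase panel screen.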

SMILES | %Inh [1] [%] | %Inh [2] [%] | %Inh [3] [%] | %Inh [4] [%] | %Inh [5] [%] | %Inh [6] [%] | %Inh [7] [%] | %Inh [8] [%] | %Inh [9] [%] | %Inh [10] [%] | %Inh [11] [%] | %Inh [12] [%] | %Inh [13] [%] | %Inh [14] [%] | %Inh [15] [%] | %Inh [16] [%] | %Inh [17] [%] | %Inh [18] [%] | %Inh [19] [%] | %Inh [20] [%]
CC(=O)Nc1ccc(COc2ccc(Nc3ccnc4cc(-c5ccccn5)ccc34)cc2)cc1.Cl [GW440148] | 10 | 22 | 0 | 0 | 0 | 4 | 21 | 0 | 12 | 0 | 6 | 0 | 0 | 22 | 0 | 18 | 0 | 0 | 17 | 9
CN1c2ccc(CNc3ccc(F)cc3)cc2-c2c(cnn2C)S1(=O)=O | 17 | 34 | 0 | 0 | 0 | 0 | 0 | 0 | 0 | 0 | 0 | 0 | 0 | 2 | 20 | 0 | 0 | 0 | 0 | 0
CNc1ncnc2[nH]ncc12 [SKF-18355] | 0 | 34 | 0 | 0 | 0 | 0 | 0 | 0 | 7 | 9 | 0 | 0 | 0 | 0 | 31 | 20 | 2 | 8 | 1 | 0
O=C1Cc2cc(Nc3nc(NCc4cccc(S(=O)(=O)C(F)(F)F)c4)ncc3C(F)(F)F)ccc2N1 | 0 | 8 | 0 | 0 | 20 | 8 | 0 | 0 | 0 | 14 | 0 | 22 | 0 | 28 | 0 | 7 | 7 | 9 | 0 | 0
Nc1nccc(-c2c(-c3ccc(F)cc3)ncn2C2CCN(CC(F)(F)F)CC2)n1 [SB-236560] | 48 | 0 | 63 | 0 | 7 | 0 | 54 | 21 | 0 | 29 | 0 | 0 | 0 | 0 | 0 | 0 | 29 | 63 | 91.3 | 89
Cc1nnc(-c2ccc3ncc(-c4ccc(S(C)=O)cc4)n3c2)o1 (centres unmarked) | 0 | 0 | 22 | 0 | 15 | 21 | 0 | 0 | 2 | 7 | 23 | 15 | 7 | 11 | 0 | 0 | 0 | 22 | 18 | 24
Fc1ccc(-c2nn3c(OCC(F)(F)F)cccc3c2-c2ccncc2)cc1 [GW514784] | 6 | 31 | 0 | 0 | 0 | 0 | 22 | 0 | 0 | 19 | 0 | 0 | 9 | 24 | 14 | 4 | 0 | 97.6 | 99.9 | 99.9
COc1cc(Nc2nccc(N3CCC(NC(=O)c4cccc(NC(C)=O)c4)C3)n2)cc(OC)c1OC (centres unmarked) [GSK1379754] | 70 | 0 | 0 | 0 | 5 | 8 | 14 | 0 | 1 | 40 | 85 | 12 | 6 | 7 | 11 | 97.3 | 0 | 31 | 22 | 40
Cc1cccc(Cn2ccn3c(=O)cc(N4CCOCC4)nc23)c1 [GSK2297542] | 37 | 0 | 5 | 29 | 0 | 0 | 15 | 0 | 9 | 20 | 20 | 7 | 24 | 14 | 0 | 0 | 0 | 17 | 31 | 8
CC(C)Oc1ccc2c(-c3ccnc(Nc4ccc(N5CCN(C)CC5)cc4)n3)cnn2n1 [GW696155] | 54 | 0 | 49 | 0 | 100 | 100 | 54 | 0 | 21 | 99.9 | 94.2 | 60 | 0 | 48 | 93.5 | 99.4 | 100 | 100 | 99.7 | 99.9
